Screens as filed in PubChem.
HCMV inh = human cytomegalovirus inhibition. 410,000 tested, 4.5% active. AID 1259415. activity change, negative = inhibition, % at 57.5 µM. HFF cells, HCMV-luciferase reporter, 72 h; active compounds read low; in the data active means activity change below about -60%; inconclusive means no clear call, values can overlap the other calls; inactive means above about -39%
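Screen run at 2 compound doses on HFFs infected with reporter HCMV, MOI 1 PFU/cell. Luciferase activity from cell lysates at 72 h post infection gave inhibition relative to buffer-only and Salinomycin wells.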
Vaccinia Venus = vaccinia inhibition (Venus reporter); Vaccinia virus Venus reporter expression, fluorescence; Potency, µM (doses to about 36.5 µM), inactives show top-dose activity change, negative = inhibition, usual class: inhibitors; 330,000 tested, 0.46% active; AID 720580; calls by dose curve; tested in A549 cells; further: potency means the concentration at half of the fitted maximal effect; nearly all actives have a fitted effect of over 30% in size
Marburg entry inh = blocks Marburg virus binding to or entry into cells; Marburg virus pseudotyped entry inhibition, cell reporter; AID 540276; 300,000 tested, 1.8% active; Potency, µM (highest dose often 37.8 µM), inactives show at the top dose activity change, negative = inhibition, actives largely listed as inhibitors; calls by dose curve; tested in HEK293 cells; further: potency means the concentration at half of the fitted maximal effect
FMDV antiviral = foot and mouth disease virus antiviral activity. FMDV antiviral cell-based qHTS. Potency, µM (top dose mostly 57.9 µM), inactives show at the highest dose activity change, negative = inhibition, most hits filed as inhibitors. 410,000 tested, 1.2% active. AID 1159524; calls by dose curve; tested in HEK293T cells; further: read-out not given here; potency means the concentration at half of the fitted maximal effect; nearly all actives have a fitted effect of over 45% in size
Vaccinia mCherry = inhibitors of vaccinia virus infection (mCherry reporter signal) | Vaccinia virus mCherry reporter infection, fluorescence | Potency, µM (top dose mostly 36.5 µM), inactives show at the top dose activity change, negative = inhibition, actives largely listed as inhibitors | 310,000 tested, 0.63% active | AID 720579; calls by dose curve; tested in A549 cells; further: potency means the concentration at half of the fitted maximal effect; nearly all actives have a fitted effect of over 35% in size
Lassa entry inh = inhibitors of Lassa virus binding or cell entry | Potency, µM (doses to about 37.9 µM), without a hit: at the highest dose activity change, negative = inhibition, actives largely listed as inhibitors | 300,000 tested, 1.2% active | AID 540256 | Lassa virus pseudotype entry inhibition, cell reporter; calls by dose curve; tested in HEK293 cells; further: potency means the concentration at half of the fitted maximal effect; nearly all actives have a fitted effect of over 50% in size
Active calls of the source: *; i = inactive; ? = inconclusive; nt = no result given; [ ] = dose if it differs, or a comment. Compounds with a hit are over-represented: about 6.5% of the library has one in this group of screens. On the % scale 0 is the no-effect control and ±100 the full control effect.

SMILES	HCMV inh	Vaccinia Venus	Marburg entry inh	FMDV antiviral	Vaccinia mCherry	Lassa entry inh
O=C(Nc1cc(SCCO)cc([N+](=O)[O-])c1)c1ccc(Br)o1	-35.8	-14.4%	?	31.6µM*	?	?
Cc1cc(C)nc(S/C=C/C(=O)c2ccccc2F)n1	-28.1	-11.7%	?	8.91µM*	i	?
Nc1ccc(S(=O)(=O)NC2(C(F)(F)F)NC(=O)N(c3cccc(Cl)c3)C2=O)cc1 (configuration not stated)	-8.7	-6.8%	25.8%[46.1 µM]	-22.7%	-2.5%	-3.5%[46.1 µM]
O=C(NCc1ccco1)c1ccc2c(c1)N(Cc1c(F)cccc1Cl)C(=O)c1ccccc1S2	-25.7	-19.7%	?	-1.6%	-21.5%	?
CCCCNc1nc(N)nc(-c2cc(Cl)ccc2O)n1	-28.5	20µM*	?	44.0%	?	?
CN(NC(=O)c1ccc(Cl)cc1)c1nc(-c2ccccc2)nnc1C(F)(F)F	-104.6*	-11.9%	?	31.6µM*	-8.4%	-16.3%
COCCN(Cc1ccccc1)C(=S)Nc1ccc(OC(F)F)cc1	?	8.3%	?	23.4%	-9.4%	16.4µM*
O=C(c1cc(-c2ccc(O)cc2)on1)N1CCCC1	57.2	-12.8%	11.2µM*	12.2%	-29.6%	?
COCc1c(C(=O)OCc2nc(N)nc(Nc3ccccc3C)n2)oc2ccccc12	-19.1	nt	23.1µM*	-5.4%	nt	?
CCN(c1ccccc1)S(=O)(=O)c1ccc(C(=O)Nc2cccc(NC(C)=O)c2)cc1	-7.1	nt	nt	?	nt	nt
CCOc1ccc(NC(=O)CCCc2cc(-c3ccc(OCC)cc3)on2)cc1	17.9	-9.5%	-20.8%[46.1 µM]	19.9%	-4.4%	?
Cc1c(C(=O)N2CCOCC2)sc2ncn(CC(=O)N3CCC(C)CC3)c(=O)c12	nt	0.0%	9.5%	-13.9%	i	3.3%
CCOc1c(Br)cc(CNC2CCCCCCC2)cc1OC	-10.7	nt	nt	?	nt	nt
O=C(O)CC(CC(=O)O)c1ccc2c(c1)OCO2	nt	-7.3%	nt	nt	-4.7%	nt
COCCOC(=O)c1c(C)oc2c1cc(NS(=O)(=O)c1ccc(Cl)c(C)c1)c1ccccc12	14.7	2.3%	?	-11.0%	-8.1%	?
CC(=O)Nc1cc(-c2cccc(C(=O)NCCN(C)C)c2)cn2c(-c3ccccc3)cnc12	-10.4	?	nt	7.3%	?	nt
CCOC(=O)Cc1ccc(NC(=O)N2CC(C)Oc3ccc(Cl)cc32)cc1 (configuration not stated)	49.6	-3.1%	nt	-12.7%	-0.8%	0.8%[46.1 µM]
CC1CCc2c(N3CCC(O)CC3)c(F)cc3c(=O)c(C(=O)O)cn1c23 (configuration not stated)	36.4	-19.6%	nt	-0.5%	i	nt
O=C(NCc1nc(-c2ccc(C(F)(F)F)cc2)no1)Nc1cc(Cl)cc(Cl)c1	-96.3*	nt	nt	?	nt	nt
FC(F)(F)c1ccc(CN2C[C@@H]3C(c4ccc(Cl)nc4)C4(c5ccccc5)CC3(C4)[C@H]2c2ccccc2)cc1 (some centres not stated)	-65.1*	?	nt	-10.4%	?	nt
CCOc1ccccc1CNS(=O)(=O)c1ccc(-c2coc(C)n2)cc1	-24.0	-3.6%	nt	0.0%	-3.3%	-1.9%[46.1 µM]
Cc1ccc(Cn2cc(S(=O)(=O)c3cccc(Cl)c3)c(=O)c3cc(F)c(N4CCOCC4)cc32)cc1	-34.2	-15.6%	nt	10.8%	-2.5%	?
O=C(N/N=C\C=C\c1ccc([N+](=O)[O-])o1)c1cccs1	-64.8*	?	?	1.7%	10µM*	?
COc1cccc(OC)c1OCCNC[C@@H]1CSc2ccccc2O1	nt	nt	25.9µM*	nt	nt	nt
CCc1ccc(NC(=O)CSc2nc3c(c(=O)[nH]2)CN(Cc2ccc(C)cc2)CC3)cc1	-4.0	-1.2%	10.7%[46.1 µM]	-7.6%	-14.7%	?
Cc1cc(S(=O)(=O)N(Cc2cccs2)Cc2ccccc2F)ccc1-n1cnnn1	-63.7*	-6.6%	?	29.5%	i	?
CCN1CCN(C(c2ccc(F)cc2)c2c(O)cc(C)n(CCOC)c2=O)CC1 (configuration not stated)	-4.5	-1.2%	nt	-15.1%	-3.4%	-18.7%[46.1 µM]
CN(c1ccccc1)S(=O)(=O)c1cc(C(=O)N2CCN(c3ccccn3)CC2)ccc1Cl	-16.1	-21.1%	?	12.6µM*	nt	?
Cc1ccc(N2C(=O)C(CC(=O)Nc3ccc(F)cc3)N(CCC3=CCCCC3)C2=O)cc1 (configuration not stated)	-25.6	-22.7%	?	2.1%	-19.5%	?
